# Experimental data reported in PubChem BioAssay (NCATS).
# Several values for one entry are separate records, joined by “and”; a condition that tells them apart may be missing. Identical values can stand only once. Inconclusive results are not listed. Activity calls are given as the source filed them. Unless noted, calls come from the whole dose curve; as a rule, active = well fitted curve in the direction sought with a large enough effect; inconclusive = small, poorly fitted or top-dose-only effect, or another doubt; inactive = no such curve, though single readings can be large; an effect the other way counts as inactive or inconclusive.
# Tests used:
# [1] = target: Cytochrome P450 2D6 (Homo sapiens) (UniProt P10635); assay: Cytochrome P450 family 2 subfamily D member 6 (CYP2D6) small molecule antagonists: luciferase biochemical (cell-free) qHTS assay (AID 1645840; active = well fitted curve in the direction sought with a large enough effect in the repeat runs; an effect the other way counts as inactive or inconclusive; note: nearly all actives have a fitted effect of over 55% in size; note: potency is the fitted concentration of half-maximal effect; for activity change, negative = inhibition: % is set by controls: 0 for no effect and ±100 for the full control effect)
# Outline: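 P450-Glo luminescent screen: recombinant CYP2D6 enzyme–proluciferin substrate mix preincubated with compound 10 min at room temperature, then NADPH regeneration added for 1 h at room temperature. Detection reagent added for 20 min; luciferin light read as relative luminescence units.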
# [2] = target: Cytochrome P450 2C9 (Homo sapiens) (UniProt P11712); assay: Cytochrome P450 family 2 subfamily C member 9 (CYP2C9) small molecule antagonists: luciferase biochemical (cell-free) qHTS assay (AID 1645842; active = well fitted curve in the direction sought with a large enough effect in the repeat runs; an effect the other way counts as inactive or inconclusive; note: potency is the fitted concentration of half-maximal effect; nearly all actives have a fitted effect of over 55% in size)
# Outline: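 Luminescence, after 20 min with luciferin detection reagent, reflected CYP2C9 turnover during a 1 h NADPH-driven reaction at 37C. Enzyme-substrate mix contained 0.4% bovine serum albumin and was preincubated with compound 10 min at room temperature.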
# [3] = Primary qHTS for inhibitors of nuclear receptor binding SET domain protein 2 (NSD2) in an isogenic RCH-ACV NSD2 p.E1099K mutant (9B) (AID 1645876); note: nearly all actives have a fitted effect of over 70% in size; note: potency is the fitted concentration of half-maximal effect
# [4] = Primary qHTS for inhibitors of nuclear receptor binding SET domain protein 2 (NSD2) in an RCH-ACV wild type WT cells (2C) (AID 1645877); note: nearly all actives have a fitted effect of over 70% in size; note: potency is the fitted concentration of half-maximal effect
# [5] = Primary qHTS for small molecule stabilizers of the endoplasmic reticulum resident proteome: Secreted ER Calcium Modulated Protein (SERCaMP) assay (AID 1508630); note: % is set by controls: 0 for no effect and ±100 for the full control effect
# Outline: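 GLuc-SERCaMP-expressing SH-SY5Y cells, pretreated 16 h with compound, are challenged with thapsigargin to empty ER calcium stores; after 4 h, coelenterazine is added directly to the medium and luminescence is imaged.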
# [6] = target: Catechol O-methyltransferase (Homo sapiens) (UniProt P21964); assay: Confirmatory Screen for Target Class Profiling of Small Molecule Inhibitors of Methyltransferases (AID 1745852; calls by dose curve; for activity change, negative = inhibition: % is set by controls: 0 for no effect and ±100 for the full control effect); details: MTase-Glo luminescence, SAH detection, recombinant enzyme; measured here: COMT max response; stronger effect = lower value
# [7] = target: Guanidinoacetate N-methyltransferase (Homo sapiens) (UniProt Q14353); assay: as above; details: MTase-Glo luminescence, SAH detection, recombinant enzyme; activity change, negative = inhibition: at 57.3 µM (top of the series) unless noted
# Cytochrome P450 2C9 (Homo sapiens), sequence (P11712 whole entry, looked up): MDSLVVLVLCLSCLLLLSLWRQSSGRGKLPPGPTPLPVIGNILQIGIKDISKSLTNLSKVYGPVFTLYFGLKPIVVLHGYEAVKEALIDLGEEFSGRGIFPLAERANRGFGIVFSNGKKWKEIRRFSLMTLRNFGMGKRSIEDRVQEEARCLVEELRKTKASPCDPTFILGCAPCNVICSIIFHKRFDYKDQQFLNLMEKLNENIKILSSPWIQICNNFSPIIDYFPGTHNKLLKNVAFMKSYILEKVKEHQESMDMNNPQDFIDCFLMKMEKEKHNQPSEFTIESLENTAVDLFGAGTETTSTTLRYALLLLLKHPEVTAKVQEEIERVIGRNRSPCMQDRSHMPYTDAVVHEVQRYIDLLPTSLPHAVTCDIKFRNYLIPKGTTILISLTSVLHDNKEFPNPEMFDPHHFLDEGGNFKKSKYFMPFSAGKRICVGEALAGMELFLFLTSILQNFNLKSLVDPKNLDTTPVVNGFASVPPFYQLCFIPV
# Cytochrome P450 2D6 (Homo sapiens), sequence (P10635 whole entry, looked up): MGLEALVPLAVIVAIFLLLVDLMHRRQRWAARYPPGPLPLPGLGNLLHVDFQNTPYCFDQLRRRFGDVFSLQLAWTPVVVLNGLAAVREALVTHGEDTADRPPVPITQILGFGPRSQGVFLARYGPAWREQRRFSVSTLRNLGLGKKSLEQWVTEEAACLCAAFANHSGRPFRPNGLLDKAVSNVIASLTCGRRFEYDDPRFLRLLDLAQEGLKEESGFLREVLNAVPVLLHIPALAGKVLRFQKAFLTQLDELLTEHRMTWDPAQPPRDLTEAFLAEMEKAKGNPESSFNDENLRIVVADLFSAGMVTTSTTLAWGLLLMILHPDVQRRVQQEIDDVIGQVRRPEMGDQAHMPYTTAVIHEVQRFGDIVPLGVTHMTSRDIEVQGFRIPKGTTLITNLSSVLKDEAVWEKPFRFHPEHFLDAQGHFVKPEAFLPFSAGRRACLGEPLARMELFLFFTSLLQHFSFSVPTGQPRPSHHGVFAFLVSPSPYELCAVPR
# Catechol O-methyltransferase (Homo sapiens), sequence (P21964 whole entry, looked up): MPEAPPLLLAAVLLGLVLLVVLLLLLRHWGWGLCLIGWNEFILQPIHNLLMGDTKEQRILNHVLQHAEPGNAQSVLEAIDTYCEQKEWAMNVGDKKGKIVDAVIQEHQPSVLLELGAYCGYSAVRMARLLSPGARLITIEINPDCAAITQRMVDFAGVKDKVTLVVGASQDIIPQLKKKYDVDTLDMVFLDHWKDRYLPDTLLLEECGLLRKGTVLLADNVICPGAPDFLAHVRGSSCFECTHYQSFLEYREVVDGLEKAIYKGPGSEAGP
compound,measurement,setting,value
COc1ccc2c(OCc3nnc4ccc(-c5ccccc5)nn34)ccnc2c1,Potency,[1],inactive
same,Potency,[2],0.756 µM (active)
same,Potency,[3],inactive
CN(C1CCc2c(c3ccccc3n2CC(=O)O)C1)S(=O)(=O)c1ccc(F)cc1 (configuration not stated),Potency,[1],inactive
same,Potency,[2],19 µM (active) and 13.5 µM (active)
same,Potency,[3],inactive
same,Potency,[4],inactive
Cc1ccc(C(=O)Nc2ccc(CN3CCN(C)CC3)c(C(F)(F)F)c2)cc1C#Cc1cnc2cccnn12,Potency,[1],16.9 µM (active)
same,Potency,[2],12 µM (active)
same,Potency,[3],29 nM (active) and 186 nM (active)
same,Potency,[4],91.6 nM (active) and 209 nM (active)
CC(C)c1nn(-c2c(Cl)cccc2Cl)c2nc(Cc3ccc(OCCO)cc3)[nH]c(=O)c12,Potency,[1],inactive
same,Potency,[2],5.35 µM (active)
same,Potency,[3],45.9 nM (active) and 46.8 nM (active)
same,Potency,[4],25.8 nM (active) and 41.7 nM (active)
COc1cc(OC2CCN(C)CC2)ccc1Nc1ncc2c(n1)n(C1CCCC1)c(=O)n2C,Potency,[5],inactive
same,Potency,[3],5.25 µM (active)
same,Potency,[4],3.72 µM (active)
CCN1CCN(CC(=O)Nc2ccc(-c3cccc4c(=O)cc(N5CCOCC5)oc34)c3sc4ccccc4c23)CC1,Potency,[5],inactive
same,Potency,[3],66.8 nM (active) and 257 nM (active)
same,Potency,[4],94.4 nM (active) and 257 nM (active)
CC(=O)OCC(=O)[C@@]1(O)[C@H](C)C[C@H]2[C@@H]3C=C(C)C4=Cc5c(cnn5-c5ccccc5)C[C@]4(C)[C@@H]3[C@@H](O)C[C@@]21C,Potency,[5],inactive
same,Potency,[4],0.0132 µM (active)
Cc1cc(Nc2cc(N3CCN(C)CC3)nc(Sc3ccc(NC(=O)C4CC4)cc3)n2)n[nH]1,Potency,[5],inactive
same,Potency,[3],0.296 µM (active)
same,activity,[6],-3.34%
same,"activity change, negative = inhibition",[7],-2.28%
